# Records with an inconclusive call do not appear. Entries that show only a call come without a potency. Values without a mark were called inactive. The source made the active and inactive calls. The call rests on the fitted dose curve; in most records, active means well fitted curve in the direction sought with a large enough effect; inconclusive means small, poorly fitted or top-dose-only effect, or another doubt; inactive means no such curve, though single readings can be large; an effect the other way counts as inactive or inconclusive.
# Assays:
# CRL-7250 = normal cell line; experiment: Cytotoxic Profiling of Annotated Libraries Using Quantitative High-Throughput Screening (AID 1296008); details: Five cell lines viability, CellTiter-Glo ATP luminescence, 48-72 h; max response: hits give low values; further: nearly all actives have a fitted effect of over 60% in size
# Method in brief: (§1)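 Cells exposed to compounds for 48 or 72 hr at 37 degrees Celsius. Viability read as ATP-coupled luminescence with CellTiter-Glo after 10 min at room temperature.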
# HEK293 = experiment: as above; details: Five cell lines viability, CellTiter-Glo ATP luminescence, 48-72 h; max response: hits give low values
# Method in brief: as §1
# KB-3-1 = experiment: as above; details: Five cell lines viability, CellTiter-Glo ATP luminescence, 48-72 h; max response: hits give low values
# Method in brief: as §1
# NIH3T3 [1] = experiment: as above; details: Five cell lines viability, CellTiter-Glo ATP luminescence, 48-72 h; max response: hits give low values
# Method in brief: as §1
# HEK293T = experiment: qHTS assay to identify novel small-molecules to repurpose for Merkel cell carcinoma treatment (AID 1296009); details: MCC and control cell lines, CellTiter-Glo viability, 72 h; at 44.8 µM (top of the series) unless noted; further: nearly all actives have a fitted effect of over 60% in size
# Method in brief: (§2)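 CellTiter-Glo luminescence after 72 hr compound exposure at 37 degree celsius gave cell viability. Libraries NPC and MIPE were run as 8- and 11-point dose responses; RLUs normalized to DMSO (negative) and no-cell (cytotoxicity) controls.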
# MCC-13 = experiment: as above; details: MCC and control cell lines, CellTiter-Glo viability, 72 h; series mostly up to 46 µM
# Method in brief: as §2
# MCC-26 = experiment: as above; details: MCC and control cell lines, CellTiter-Glo viability, 72 h; series mostly up to 46 µM
# Method in brief: as §2
# MKL-1 = experiment: as above; details: MCC and control cell lines, CellTiter-Glo viability, 72 h; series mostly up to 46 µM
# Method in brief: as §2
# MKL-2 = experiment: as above; details: MCC and control cell lines, CellTiter-Glo viability, 72 h; series mostly up to 46 µM
# Method in brief: as §2
# UISO = experiment: as above; details: MCC and control cell lines, CellTiter-Glo viability, 72 h; series mostly up to 46 µM
# Method in brief: as §2
# WaGa = experiment: as above; details: MCC and control cell lines, CellTiter-Glo viability, 72 h; series mostly up to 46 µM
# Method in brief: as §2
# C33A = experiment: Primary qHTS to identify gynecologic anti-cancer compounds using libraries of approved drugs and bioactive compounds (AID 1345084); details: Gynecologic cancer cell panel viability, ATPlite luminescence, 48 h; series mostly up to 57.5 µM; further: nearly all actives have a fitted effect of over 55% in size
# Method in brief: (§3)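 48 h compound exposure at 37 C, 5% CO2; five-point qHTS. ATPlite luminescence readout of cell ATP.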
# CAOV3 = experiment: as above; details: Gynecologic cancer cell panel viability, ATPlite luminescence, 48 h; series mostly up to 57.5 µM
# Method in brief: as §3
# CASKI = experiment: as above; details: Gynecologic cancer cell panel viability, ATPlite luminescence, 48 h; series mostly up to 57.5 µM
# Method in brief: as §3
# Es-2 = experiment: as above; details: Gynecologic cancer cell panel viability, ATPlite luminescence, 48 h; series mostly up to 57.5 µM
# Method in brief: as §3
# HeLa = experiment: as above; details: Gynecologic cancer cell panel viability, ATPlite luminescence, 48 h; series mostly up to 57.5 µM
# Method in brief: as §3
# W2 = experiment: qHTS profiling for inhibitors of Plasmodium falciparum proliferation (AID 504749); further: nearly all actives have a fitted effect of over 60% in size; details: P. falciparum in erythrocytes, SYBR Green DNA, 72 h; series mostly up to 28.7 µM
# Method in brief: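 SYBR Green fluorescence (ex 485 nm, em 535 nm) reports parasite DNA after 72 h compound exposure of infected red cells at 0.3% parasitemia, 2.5% hematocrit; signal normalized to 0.29 uM artemisinin and vehicle wells.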
# NIH3T3 [2] = experiment: qHTS assay to identify novel small-molecules to repurpose for Merkel cell carcinoma treatment (AID 1296009); details: MCC and control cell lines, CellTiter-Glo viability, 72 h; at 44.8 µM (top of the series); further: nearly all actives have a fitted effect of over 60% in size
# Method in brief: as §2
# HaCat [3] = experiment: Cytotoxic Profiling of Annotated Libraries Using Quantitative High-Throughput Screening (AID 1296008); details: Five cell lines viability, CellTiter-Glo ATP luminescence, 48-72 h; max response: hits give low values; further: nearly all actives have a fitted effect of over 60% in size
# Method in brief: as §1
# HACAT [4] = experiment: qHTS assay to identify novel small-molecules to repurpose for Merkel cell carcinoma treatment (AID 1296009); details: MCC and control cell lines, CellTiter-Glo viability, 72 h; at 44.8 µM (top of the series) unless noted; further: nearly all actives have a fitted effect of over 60% in size
# Method in brief: as §2
# Potency means the concentration at half of the fitted maximal effect.
smiles,measurement,setting,value
O=C1C(O)=C(O)C(=O)C(O)=C1O,max response,CRL-7250,-21.8%
same,outcome,HEK293,inactive
same,max response,KB-3-1,-3.2%
same,max response,NIH3T3 [1],-17.6%
same,outcome,HEK293T,inactive
same,Potency,MCC-13,inactive
same,Potency,MCC-26,inactive
same,Potency,MKL-1,inactive
same,Potency,MKL-2,inactive
same,Potency,UISO,inactive
same,Potency,WaGa,inactive
same,Potency,C33A,inactive
same,Potency,CAOV3,inactive
same,Potency,CASKI,inactive
same,Potency,Es-2,inactive
CCN(CC)CCOC(=O)C1(c2ccccc2)CCCC1,max response,CRL-7250,-4.97%
same,outcome,HEK293,inactive
same,max response,KB-3-1,1.37%
same,max response,NIH3T3 [1],2.7%
same,outcome,HEK293T,inactive
same,Potency,MCC-13,inactive
same,Potency,MCC-26,inactive
same,Potency,MKL-1,inactive
same,Potency,MKL-2,inactive
same,Potency,UISO,inactive
same,Potency,WaGa,inactive
same,Potency,C33A,inactive
same,Potency,CASKI,inactive
same,Potency,Es-2,inactive
same,Potency,HeLa,inactive
CN1CCc2cccc3c2[C@H]1Cc1ccc(O)c(O)c1-3,Potency,W2,3.01 µM (active)
same,max response,CRL-7250,-21.4%
same,Potency,HEK293,23.7 µM (active)
same,max response,KB-3-1,10.6%
same,Potency,MCC-26,inactive
same,Potency,MKL-1,1.33 µM (active)
same,Potency,MKL-2,0.841 µM (active)
same,Potency,WaGa,11.9 µM (active)
same,Potency,CASKI,inactive
CC(C)(C)NC[C@H](O)COc1nsnc1N1CCOCC1,Potency,W2,1.51 µM (active)
same,max response,CRL-7250,-0.569%
same,max response,HEK293,1.26%
same,max response,KB-3-1,0.822%
same,max response,NIH3T3 [1],-2.25%
same,Potency,MCC-13,inactive
same,Potency,MKL-1,inactive
same,Potency,MKL-2,inactive
same,Potency,UISO,inactive
same,Potency,WaGa,inactive
same,Potency,C33A,inactive
same,Potency,CAOV3,inactive
same,Potency,CASKI,inactive
same,Potency,Es-2,inactive
same,Potency,HeLa,inactive
CC(=O)N[C@@H](CCC(=O)O)C(=O)O,Potency,W2,inactive
same,max response,CRL-7250,2.81%
same,max response,HEK293,-7.38%
same,max response,KB-3-1,-11.1%
same,outcome,NIH3T3 [1],inactive
same,Potency,MCC-13,inactive
same,Potency,MCC-26,inactive
same,Potency,MKL-1,inactive
same,Potency,MKL-2,inactive
same,outcome,NIH3T3 [2],inactive
same,Potency,UISO,inactive
same,Potency,WaGa,inactive
same,Potency,C33A,inactive
same,Potency,CASKI,inactive
same,Potency,Es-2,inactive
same,Potency,HeLa,inactive
CC(=O)Oc1ccc(C)cc1,Potency,W2,inactive
same,max response,CRL-7250,-8.74%
same,max response,HEK293,-1.12%
same,max response,KB-3-1,5.93%
same,max response,NIH3T3 [1],2.4%
same,Potency,MCC-13,inactive
same,Potency,MCC-26,inactive
same,Potency,MKL-1,inactive
same,Potency,MKL-2,inactive
same,Potency,UISO,inactive
same,Potency,WaGa,inactive
same,Potency,C33A,inactive
same,Potency,CASKI,inactive
same,Potency,Es-2,inactive
same,Potency,HeLa,inactive
CCCCCCCC/C=C\CCCCCCCCN,Potency,W2,inactive
same,outcome,CRL-7250,inactive
same,max response,HEK293,-3.13%
same,max response,KB-3-1,-6.06%
same,max response,NIH3T3 [1],-3%
same,Potency,MCC-13,inactive
same,Potency,MCC-26,inactive
same,Potency,MKL-1,inactive
same,Potency,MKL-2,inactive
same,Potency,UISO,inactive
same,Potency,WaGa,inactive
same,Potency,C33A,inactive
same,Potency,CAOV3,inactive
same,Potency,CASKI,inactive
same,Potency,Es-2,inactive
same,Potency,HeLa,inactive
Cc1ccc2c(Br)cc(Br)c(O)c2n1,Potency,CRL-7250,21.1 µM (active)
same,Potency,HEK293,8.41 µM (active)
same,max response,KB-3-1,8.29%
same,Potency,MCC-13,16.8 µM (active)
same,Potency,MKL-2,5.96 µM (active)
same,Potency,WaGa,9.44 µM (active)
same,Potency,C33A,20 µM (active)
same,Potency,HeLa,inactive
COc1ccc(C(=O)c2ccccc2)c(O)c1,Potency,W2,13.5 µM (active)
same,max response,CRL-7250,-4.19%
same,outcome,HEK293,inactive
same,max response,KB-3-1,-18.9%
same,max response,NIH3T3 [1],2.73%
same,outcome,HEK293T,inactive
same,Potency,MCC-13,inactive
same,Potency,MCC-26,inactive
same,Potency,MKL-1,inactive
same,Potency,MKL-2,inactive
same,Potency,UISO,inactive
same,Potency,WaGa,inactive
same,Potency,C33A,inactive
same,Potency,CAOV3,inactive
same,Potency,CASKI,inactive
same,Potency,Es-2,inactive
same,Potency,HeLa,inactive
CCC(Cc1c(I)cc(I)c(N)c1I)C(=O)O (configuration not stated),outcome,CRL-7250,inactive
same,outcome,HEK293,inactive
same,max response,KB-3-1,-8.27%
same,max response,NIH3T3 [1],2.99%
same,outcome,HEK293T,inactive
same,Potency,MCC-13,inactive
same,Potency,MCC-26,inactive
same,Potency,MKL-1,inactive
same,Potency,MKL-2,inactive
same,Potency,UISO,inactive
same,Potency,WaGa,inactive
same,Potency,C33A,inactive
same,Potency,CAOV3,inactive
same,Potency,CASKI,inactive
same,Potency,Es-2,inactive
same,Potency,HeLa,inactive
C/C=C/C=N/NC(=O)c1ccncc1,Potency,W2,inactive
same,max response,CRL-7250,-0.246%
same,max response,HEK293,-6.37%
same,max response,HaCat [3],0.247%
same,max response,NIH3T3 [1],-0.451%
same,Potency,MCC-13,inactive
same,Potency,MCC-26,inactive
same,Potency,C33A,inactive
same,Potency,CASKI,inactive
same,Potency,Es-2,inactive
same,Potency,HeLa,inactive
O=C(CCN1CCN2CCCC2C1)N1c2ccccc2Sc2ccc(Cl)cc21 (configuration not stated),Potency,W2,3.01 µM (active)
same,max response,CRL-7250,-7.08%
same,outcome,HaCat [3],inactive
same,max response,KB-3-1,7.31%
same,max response,NIH3T3 [1],3.25%
same,outcome,HACAT [4],inactive [at 17.4 µM]
same,Potency,MCC-13,inactive
same,Potency,MCC-26,inactive
same,Potency,MKL-1,inactive
same,Potency,UISO,inactive
same,Potency,WaGa,inactive
same,Potency,C33A,inactive
same,Potency,CAOV3,inactive
same,Potency,CASKI,inactive
same,Potency,Es-2,inactive
same,Potency,HeLa,inactive
CCN(CC)CCOC(=O)C(Cc1cccc2ccccc12)CC1CCCO1 (configuration not stated),max response,CRL-7250,-0.146%
same,outcome,HaCat [3],inactive
same,max response,KB-3-1,13.9%
same,max response,NIH3T3 [1],3.27%
same,outcome,HACAT [4],inactive
same,Potency,MCC-13,inactive
same,Potency,MCC-26,inactive
same,Potency,MKL-1,inactive
same,Potency,MKL-2,inactive
same,Potency,UISO,inactive
same,Potency,WaGa,inactive
same,Potency,C33A,inactive
same,Potency,CAOV3,inactive
same,Potency,Es-2,inactive
same,Potency,HeLa,inactive
NC(=O)n1c(O)c(C(=O)c2cccs2)c2cc(Cl)ccc21,max response,CRL-7250,4.52%
same,outcome,HaCat [3],inactive
same,max response,KB-3-1,2.04%
same,max response,NIH3T3 [1],0.218%
same,outcome,HACAT [4],inactive
same,Potency,MCC-13,inactive
same,Potency,MCC-26,inactive
same,Potency,MKL-1,inactive
same,Potency,MKL-2,inactive
same,Potency,C33A,inactive
same,Potency,CAOV3,inactive
same,Potency,CASKI,inactive
same,Potency,Es-2,inactive

# — PubChem BioAssay (NCATS)
